“And” between values parts separate entries of the source, which are not always exact repeats. Equal entries are not always repeated. Where a structure was tested more than once in an assay, its records may differ in their call. The source made the active and inactive calls. Rule for the calls: active = hit-call score of the fitted dose curve at least 0.9, where 1 is the maximum; inactive = score below 0.9.
Tests used:
[1] = ATG_GRE_CIS: Attagene CIS-FACTORIAL HepG2 Assay for human Glucocorticoid Response Elements (GRE) (AID 2282947); conditions: HepG2 GRE cis-reporter, Attagene multiplex mRNA; actives raise or lower the signal
Procedure, shortened: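 Assay uses human hepatoma HepG2 cells transfected with cis-promoter reporter units, exposed 24 h. mRNA from reporters detected by RT-PCR plus capillary electrophoresis; DMSO serves as negative control and baseline.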

[2] = ATG_ISRE_CIS: Attagene CIS-FACTORIAL HepG2 Assay for human Interferon Regulatory Factor 1 (IRF1) binding to an Interferon-Stimulated Response Element (ISRE) (AID 2282948); conditions: HepG2 ISRE cis-reporter (Attagene), mRNA transcription readout; actives raise or lower the signal
Procedure, shortened: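 HepG2 cells transiently transfected with multiplexed cis-promoter reporter units; after 24 h compound exposure, reporter mRNA quantified by RT-PCR, FAM labelling, HpaI digestion and capillary electrophoresis. Bidirectional fit versus DMSO baseline.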

[3] = ATG_M_32_CIS: Attagene CIS-FACTORIAL HepG2 Assay for M32 Transcription Factor (Internal Marker) (AID 2282949); conditions: HepG2 Attagene cis-factorial M32 reporter, mRNA; actives raise or lower the signal;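 note: background control marker of the multiplexed CIS panel rather than a real target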
Procedure, shortened: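 Following 24 h chemical exposure of HepG2 cells transiently expressing cis-promoter reporter constructs, reporter transcript levels were determined by RT-PCR with fluorescent labelling and capillary electrophoresis, then fitted bidirectionally against DMSO.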

[4] = ATG_M_06_CIS: Attagene CIS-FACTORIAL HepG2 Assay for M06 Transcription Factor (Internal Marker) (AID 2282950); conditions: HepG2 Attagene CIS-FACTORIAL M06 internal marker reporter; actives raise or lower the signal
Procedure, shortened: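 Terse: HepG2, transient MRTU transfection (FuGene 6), 24 h dosing; total RNA, oligo(dT) RT, PCR, FAM label, HpaI cut, capillary electrophoresis; bidirectional fit vs DMSO baseline; background-control endpoint.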

[5] = biological target: Hypoxia-inducible factor 1-alpha (Homo sapiens) (UniProt Q16665); assay: ATG_HIF1a_CIS: Attagene CIS-FACTORIAL HepG2 Assay for human Hypoxia Inducible Factor 1 (HIF1A) (AID 2282951); conditions: HepG2 Attagene cis-factorial HIF1a reporter transcription; actives raise or lower the signal
Chain of Hypoxia-inducible factor 1-alpha (Homo sapiens) (Q16665 whole entry, looked up): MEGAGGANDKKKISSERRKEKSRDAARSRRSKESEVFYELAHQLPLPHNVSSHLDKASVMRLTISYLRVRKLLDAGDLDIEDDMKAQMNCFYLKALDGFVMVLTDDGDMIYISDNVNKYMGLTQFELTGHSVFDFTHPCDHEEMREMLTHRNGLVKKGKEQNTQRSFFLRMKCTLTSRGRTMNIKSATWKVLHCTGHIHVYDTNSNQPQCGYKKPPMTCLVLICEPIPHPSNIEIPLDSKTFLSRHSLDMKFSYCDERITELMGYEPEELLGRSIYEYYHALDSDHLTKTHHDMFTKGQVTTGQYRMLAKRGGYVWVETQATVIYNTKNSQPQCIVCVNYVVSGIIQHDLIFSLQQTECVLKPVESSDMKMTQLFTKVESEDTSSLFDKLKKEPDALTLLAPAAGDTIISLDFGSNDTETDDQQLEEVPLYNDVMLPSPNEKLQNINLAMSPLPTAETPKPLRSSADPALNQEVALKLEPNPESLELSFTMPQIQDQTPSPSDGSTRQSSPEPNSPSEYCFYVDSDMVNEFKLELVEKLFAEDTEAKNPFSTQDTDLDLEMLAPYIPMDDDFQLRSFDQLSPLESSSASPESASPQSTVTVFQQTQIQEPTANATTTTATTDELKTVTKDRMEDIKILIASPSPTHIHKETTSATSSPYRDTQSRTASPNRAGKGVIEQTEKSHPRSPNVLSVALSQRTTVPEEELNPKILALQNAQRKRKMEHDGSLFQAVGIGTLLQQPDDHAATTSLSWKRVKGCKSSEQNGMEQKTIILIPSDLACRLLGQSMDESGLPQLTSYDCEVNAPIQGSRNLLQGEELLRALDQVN
Procedure, shortened: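 HepG2 cells transiently transfected with multiplexed cis-promoter reporter units; reporter mRNA read 24 h after dosing by RT-PCR, 6-FAM primer-extension labelling, HpaI digestion and capillary electrophoresis. Bidirectional fit versus DMSO baseline.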

[6] = biological target: Hepatocyte nuclear factor 6 (Homo sapiens) (UniProt Q9UBC0); assay: ATG_HNF6_CIS: Attagene CIS-FACTORIAL HepG2 Assay for human Hepatocyte Nuclear Factor 6 (HNF6) (AID 2282952); conditions: HepG2 Attagene cis-factorial HNF6 reporter transcription; actives raise or lower the signal
Chain of Hepatocyte nuclear factor 6 (Homo sapiens) (Q9UBC0 whole entry, looked up): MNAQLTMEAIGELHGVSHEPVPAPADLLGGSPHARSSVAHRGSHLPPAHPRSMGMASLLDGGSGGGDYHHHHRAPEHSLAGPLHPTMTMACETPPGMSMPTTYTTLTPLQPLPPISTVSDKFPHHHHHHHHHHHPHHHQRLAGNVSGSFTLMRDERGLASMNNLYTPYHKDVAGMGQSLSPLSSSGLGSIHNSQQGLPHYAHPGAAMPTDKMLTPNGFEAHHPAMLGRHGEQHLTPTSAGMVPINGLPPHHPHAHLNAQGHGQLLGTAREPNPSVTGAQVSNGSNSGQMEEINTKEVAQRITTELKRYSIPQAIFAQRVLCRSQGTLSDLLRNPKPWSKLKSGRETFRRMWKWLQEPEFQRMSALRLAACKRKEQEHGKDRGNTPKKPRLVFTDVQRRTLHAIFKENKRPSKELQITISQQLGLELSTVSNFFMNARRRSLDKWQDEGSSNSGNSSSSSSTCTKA
Procedure, shortened: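 HepG2 cells transiently transfected with cis-element-driven multiple reporter transcription units, dosed 24 h; reporter mRNA quantified by RT-PCR, FAM primer extension, HpaI digestion and capillary electrophoresis; bidirectional fit versus DMSO baseline.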

[7] = biological target: Heat shock factor protein 1 (Homo sapiens) (UniProt Q00613); assay: ATG_HSE_CIS: Attagene CIS-FACTORIAL HepG2 Assay for human Heat Shock Transcription Factor 1 (HSE) (AID 2282953); conditions: HepG2 HSE cis-reporter, Attagene RNA transcription; actives raise or lower the signal
Chain of Heat shock factor protein 1 (Homo sapiens) (Q00613 whole entry, looked up, the tested form may be a part): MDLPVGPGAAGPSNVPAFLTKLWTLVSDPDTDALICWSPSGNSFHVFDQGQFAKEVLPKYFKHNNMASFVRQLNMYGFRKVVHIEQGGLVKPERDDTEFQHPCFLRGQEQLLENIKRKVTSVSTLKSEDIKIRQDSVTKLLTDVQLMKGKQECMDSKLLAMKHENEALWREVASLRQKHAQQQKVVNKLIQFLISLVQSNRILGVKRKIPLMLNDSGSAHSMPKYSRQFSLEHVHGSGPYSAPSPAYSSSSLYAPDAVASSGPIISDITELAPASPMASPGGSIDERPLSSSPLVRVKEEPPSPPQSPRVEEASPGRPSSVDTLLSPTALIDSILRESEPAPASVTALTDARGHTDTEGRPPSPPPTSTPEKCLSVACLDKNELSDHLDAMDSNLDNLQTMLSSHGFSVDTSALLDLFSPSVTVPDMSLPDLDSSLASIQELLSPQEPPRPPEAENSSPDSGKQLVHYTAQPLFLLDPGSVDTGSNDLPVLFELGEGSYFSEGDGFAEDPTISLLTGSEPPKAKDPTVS
Procedure, shortened: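 Read-out: fluorescence of reporter-specific RT-PCR fragments separated by capillary electrophoresis. HepG2 carrying transfected cis-element reporter units; 24 h dosing; activity fitted in both directions relative to DMSO baseline.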

[8] = ATG_MRE_CIS: Attagene CIS-FACTORIAL HepG2 Assay for human Metal Responsive Element (MRE) (AID 2282954); conditions: HepG2 MRE cis-reporter transcription, Attagene multiplex; actives raise or lower the signal
Procedure, shortened: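 After a 24 h chemical exposure, transiently transfected HepG2 cells yield RNA whose reporter sequences are amplified, FAM-labelled and sized by capillary electrophoresis. Curves are fitted bidirectionally relative to DMSO.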

[9] = biological target: Paired box protein Pax-6 (Homo sapiens) (UniProt P26367); assay: ATG_Pax6_CIS: Attagene CIS-FACTORIAL HepG2 Assay for human Paired Box 6 (PAX6) (AID 2282956); conditions: HepG2 CIS-FACTORIAL PAX6 reporter transcription, RNA readout; actives raise or lower the signal
Chain of Paired box protein Pax-6 (Homo sapiens) (P26367 whole entry, looked up): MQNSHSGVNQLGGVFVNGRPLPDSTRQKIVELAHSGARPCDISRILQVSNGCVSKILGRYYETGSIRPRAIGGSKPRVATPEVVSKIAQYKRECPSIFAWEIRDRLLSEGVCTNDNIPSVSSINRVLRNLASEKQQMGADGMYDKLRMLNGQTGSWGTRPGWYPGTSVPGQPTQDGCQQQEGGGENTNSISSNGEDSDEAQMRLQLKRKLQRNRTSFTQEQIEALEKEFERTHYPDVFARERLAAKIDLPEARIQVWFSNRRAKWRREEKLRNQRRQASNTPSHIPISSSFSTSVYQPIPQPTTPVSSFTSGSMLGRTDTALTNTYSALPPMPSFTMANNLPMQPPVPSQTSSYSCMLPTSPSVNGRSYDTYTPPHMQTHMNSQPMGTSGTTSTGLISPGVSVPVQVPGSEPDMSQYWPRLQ
Procedure, shortened: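 HepG2 cells transiently transfected with multiplexed cis-promoter reporter units (endogenous TF activity) were dosed for 24 h. Reporter mRNA was quantified by RT-PCR, 6-FAM labeling, HpaI digestion and capillary electrophoresis; bidirectional fitting versus DMSO baseline.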

[10] = ATG_PXRE_CIS: Attagene CIS-FACTORIAL HepG2 Assay for human Pregnane X Receptor Element (PXRE) (AID 2282957); conditions: HepG2 Attagene CIS-FACTORIAL PXRE reporter, mRNA; actives raise or lower the signal
Procedure, shortened: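 HepG2 cells transiently transfected with cis-regulated multiple reporter transcription units; endogenous factor activity measured as reporter mRNA 24 h after dosing. RT-PCR, fluorescent primer extension, HpaI digestion, capillary electrophoresis; bidirectional fit versus DMSO baseline.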

[11] = ATG_PPRE_CIS: Attagene CIS-FACTORIAL HepG2 Assay for human Peroxisome Proliferator-activated Response Element (PPRE) (AID 2282958); conditions: HepG2 PPRE cis-element reporter, Attagene transcription factor profiling; actives raise or lower the signal
Procedure, shortened: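 HepG2 cells transiently transfected with multiplexed cis-element reporter units measure endogenous transcription factor activity. After 24 h compound exposure, reporter mRNA is quantified by RT-PCR, 6-FAM labeling, HpaI digestion and capillary electrophoresis; bidirectional fits are made against DMSO baseline.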

[12] = ATG_Sox_CIS: Attagene CIS-FACTORIAL HepG2 Assay for human SRY-box transcription factor (SOX) (AID 2282960); conditions: HepG2 Attagene cis-factorial SOX reporter, mRNA; actives raise or lower the signal
Procedure, shortened: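 HepG2 cells transiently transfected with cis-element-driven multiple reporter transcription units, dosed 24 h; reporter mRNA measured by RT-PCR, FAM labelling, HpaI digestion and capillary electrophoresis. Bidirectional fit versus DMSO baseline.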

[13] = biological target: Transcription factor Sp1 (Homo sapiens) (UniProt P08047); assay: ATG_Sp1_CIS: Attagene CIS-FACTORIAL HepG2 Assay for human Specificity Protein 1 (Sp1) (AID 2282961); conditions: HepG2 Sp1 cis-reporter transcription, actives raise or lower the signal
Chain of Transcription factor Sp1 (Homo sapiens) (P08047 whole entry, looked up): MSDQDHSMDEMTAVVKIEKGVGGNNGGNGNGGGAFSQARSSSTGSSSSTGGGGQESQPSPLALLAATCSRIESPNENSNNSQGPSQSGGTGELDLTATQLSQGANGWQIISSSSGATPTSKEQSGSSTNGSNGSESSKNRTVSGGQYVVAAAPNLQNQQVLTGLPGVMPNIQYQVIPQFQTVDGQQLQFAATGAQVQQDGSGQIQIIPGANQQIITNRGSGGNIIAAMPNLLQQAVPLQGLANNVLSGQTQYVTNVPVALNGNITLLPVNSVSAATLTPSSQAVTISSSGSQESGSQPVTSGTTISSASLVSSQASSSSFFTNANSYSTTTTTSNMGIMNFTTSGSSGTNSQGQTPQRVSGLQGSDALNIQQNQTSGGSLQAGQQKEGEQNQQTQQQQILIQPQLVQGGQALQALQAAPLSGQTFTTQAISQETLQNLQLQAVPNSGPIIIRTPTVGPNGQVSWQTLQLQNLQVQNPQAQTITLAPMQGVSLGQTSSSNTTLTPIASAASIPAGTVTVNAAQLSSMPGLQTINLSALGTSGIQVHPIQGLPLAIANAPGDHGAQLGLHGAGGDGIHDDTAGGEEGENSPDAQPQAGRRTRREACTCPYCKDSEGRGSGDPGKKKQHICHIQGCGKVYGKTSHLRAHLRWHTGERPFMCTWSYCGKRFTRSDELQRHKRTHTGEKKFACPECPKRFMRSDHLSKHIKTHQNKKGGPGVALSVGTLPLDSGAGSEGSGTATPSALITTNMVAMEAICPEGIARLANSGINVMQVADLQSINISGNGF
Procedure, shortened: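 HepG2 cells transiently transfected with multiple reporter transcription units driven by cis-regulatory elements; Sp1-responsive reporter mRNA measured 24 h after dosing by RT-PCR and capillary electrophoresis fluorescence, fitted bidirectionally against DMSO baseline.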

[14] = ATG_SREBP_CIS: Attagene CIS-FACTORIAL HepG2 Assay for human Sterol Regulatory Element Binding (SREBP) (AID 2282962); conditions: HepG2 Attagene cis-factorial SREBP reporter, mRNA; actives raise or lower the signal
Procedure, shortened: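 HepG2 cells transiently transfected with multiplexed cis-element reporter units report endogenous transcription factor activity. After 24 h of chemical exposure, reporter mRNA was quantified by RT-PCR, 6-FAM labelling, HpaI digestion and capillary electrophoresis; bidirectional fits used DMSO as baseline.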

[15] = biological target: Signal transducer and activator of transcription 3 (Homo sapiens) (UniProt P40763); assay: ATG_STAT3_CIS: Attagene CIS-FACTORIAL HepG2 Assay for human Signal Transducer and Activator of Transcription 3 (STAT3) (AID 2282963); conditions: HepG2, Attagene cis-factorial STAT3 reporter transcription; actives raise or lower the signal
Chain of Signal transducer and activator of transcription 3 (Homo sapiens) (P40763 whole entry, looked up): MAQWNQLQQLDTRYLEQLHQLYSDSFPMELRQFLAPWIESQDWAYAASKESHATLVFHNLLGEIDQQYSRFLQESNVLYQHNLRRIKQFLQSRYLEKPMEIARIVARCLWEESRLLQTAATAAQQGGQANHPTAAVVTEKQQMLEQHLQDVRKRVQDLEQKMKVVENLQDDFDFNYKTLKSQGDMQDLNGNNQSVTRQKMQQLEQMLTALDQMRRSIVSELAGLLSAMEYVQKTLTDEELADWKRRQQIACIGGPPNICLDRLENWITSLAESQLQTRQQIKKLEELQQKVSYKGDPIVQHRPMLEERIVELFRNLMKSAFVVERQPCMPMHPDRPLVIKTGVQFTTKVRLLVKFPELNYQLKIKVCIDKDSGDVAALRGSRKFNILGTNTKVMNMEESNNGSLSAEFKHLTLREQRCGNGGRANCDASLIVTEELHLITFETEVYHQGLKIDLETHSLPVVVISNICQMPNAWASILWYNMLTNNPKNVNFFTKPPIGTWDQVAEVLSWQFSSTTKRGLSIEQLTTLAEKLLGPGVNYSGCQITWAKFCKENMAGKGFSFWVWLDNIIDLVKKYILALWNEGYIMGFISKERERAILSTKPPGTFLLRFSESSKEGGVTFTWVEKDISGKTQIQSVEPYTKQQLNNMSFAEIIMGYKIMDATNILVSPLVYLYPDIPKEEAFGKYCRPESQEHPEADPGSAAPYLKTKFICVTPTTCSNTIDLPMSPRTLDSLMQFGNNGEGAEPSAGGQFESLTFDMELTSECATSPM
Procedure, shortened: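 After a 24 h compound incubation, total RNA from MRTU-transfected HepG2 cells was converted to cDNA and reporter sequences PCR-amplified, labelled and profiled by capillary electrophoresis. Gain and loss of signal were referenced to DMSO.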

[16] = ATG_TA_CIS: Attagene CIS-FACTORIAL HepG2 Assay for human TA Basal Promoter (AID 2282964); conditions: HepG2 Attagene CIS-factorial TA basal promoter reporter; actives raise or lower the signal
Procedure, shortened: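 Transfected HepG2, 24 h compound exposure; RNA → RT-PCR → FAM primer extension → HpaI cut → CE fluorescence. Gain/loss-of-signal fitted against DMSO negative control. Background-control readout.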

[17] = ATG_TCF_b_cat_CIS: Attagene CIS-FACTORIAL HepG2 Assay for human T-Cell-Factor with beta-catenin (TCF/b-cat) (AID 2282965); conditions: HepG2 TCF/beta-catenin cis-reporter transcription, actives raise or lower the signal
Procedure, shortened: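 Measured: reporter mRNA in HepG2 transiently transfected with cis-promoter reporter units, 24 h after chemical addition. Fitting was bidirectional, DMSO as negative control.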

[18] = ATG_PBREM_CIS: Attagene CIS-FACTORIAL HepG2 Assay for human Phenobarbital-responsive Enhancer Module (PBREM) (AID 2282955); conditions: HepG2 PBREM cis-reporter, Attagene multiplexed transcription; actives raise or lower the signal
Procedure, shortened: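 HepG2 cells transiently transfected with multiple cis-regulated reporter transcription units; endogenous factor activity at the PBREM element measured as reporter mRNA 24 h after dosing, via RT-PCR and capillary electrophoresis of fluorescent fragments; bidirectional fitting versus DMSO.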

[19] = ATG_RORE_CIS: Attagene CIS-FACTORIAL HepG2 Assay for human RAR-related Orphan Receptor Element (RORE) (AID 2282959); conditions: HepG2 Attagene cis-factorial RORE reporter, mRNA; actives raise or lower the signal
Procedure, shortened: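 HepG2 cells transiently transfected with multiple cis-element reporter transcription units, exposed to chemical for 24 h. Reporter mRNA quantified by RT-PCR, 6-FAM primer-extension labeling, HpaI digestion and capillary electrophoresis; bidirectional fit versus DMSO baseline.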

[20] = biological target: Bile acid receptor (Homo sapiens) (UniProt Q96RI1); assay: ATG_IR1_CIS: Attagene CIS-FACTORIAL HepG2 Assay for human Nuclear Receptor Subfamily 1 Group H Member 4 (NR1H4), IR1 submotif (AID 2282946); conditions: IR1 reporter transcription, actives raise or lower the signal
Chain of Bile acid receptor (Homo sapiens) (Q96RI1 whole entry, looked up, the tested form may be a part): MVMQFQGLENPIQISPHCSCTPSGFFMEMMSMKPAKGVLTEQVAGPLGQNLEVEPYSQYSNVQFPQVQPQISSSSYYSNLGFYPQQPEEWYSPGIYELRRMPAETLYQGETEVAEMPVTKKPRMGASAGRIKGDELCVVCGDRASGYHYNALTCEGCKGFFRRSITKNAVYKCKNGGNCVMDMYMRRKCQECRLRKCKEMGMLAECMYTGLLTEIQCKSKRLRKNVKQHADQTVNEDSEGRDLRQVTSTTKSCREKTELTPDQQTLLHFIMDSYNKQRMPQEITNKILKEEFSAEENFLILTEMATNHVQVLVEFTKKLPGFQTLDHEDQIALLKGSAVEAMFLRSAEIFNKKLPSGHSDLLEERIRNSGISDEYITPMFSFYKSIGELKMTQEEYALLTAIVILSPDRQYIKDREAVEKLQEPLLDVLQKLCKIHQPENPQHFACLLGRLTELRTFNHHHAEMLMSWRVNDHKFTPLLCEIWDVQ
Procedure, shortened: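 Cells (human HepG2) carry transiently transfected cis-promoter reporter transcription units. Compounds are incubated 24 h, total RNA is reverse-transcribed and amplified, and labelled fragments are resolved by capillary electrophoresis. Curves use DMSO as baseline.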

Measured: AC50

CCCCCCCC[Si](OCC)(OCC)OCC
inactive: [1] | [2] | [3] | [4] | [5] | [6] | [7] | [8] | [9] | [11] | [12] | [13] | [14] | [15] | [16] | [17]
active: [1] 127 µM | [2] 41.8 µM | [5] 57.3 µM and 26.4 µM | [10] 8.67 µM [middle of 4 runs] | [11] 62.9 µM and 70.5 µM | [12] 147 µM | [13] 159 µM | [14] 100 µM | [17] 68.9 µM and 100 µM

CC[C@@H]1C[C@H](N(Cc2cc(C(F)(F)F)cc(C(F)(F)F)c2)C(C)=O)c2cc(C(F)(F)F)ccc2N1C(=O)OC(C)C
inactive: [1] | [2] | [3] | [4] | [5] | [6] | [7] | [9] | [11] | [19] | [12] | [13] | [14] | [15] | [16]
active: [18] 0.181 µM | [10] 0.0676 µM

CCCCCCCCCCCCO
inactive: [20] | [2] | [3] | [4] | [5] | [6] | [7] | [8] | [18] | [9] | [10] | [11] | [19] | [12] | [13] | [14] | [15] | [16]

Cc1occc1C(=O)Nc1ccc(C(=O)N2CCC(F)(F)/C(=C\C(=O)N3CCC(N4CCCCC4)CC3)c3ccccc32)cc1
active: [1] 57.8 µM | [2] 34.5 µM | [6] 49.8 µM | [9] 34.5 µM | [10] 8.38 µM | [12] 42.3 µM | [13] 56 µM | [15] 62.6 µM | [17] 26.5 µM
inactive: [20] | [3] | [4] | [5] | [18] | [14] | [16]

O=c1ccc2ccccc2o1
inactive: [20] | [2] | [3] | [4] | [5] | [6] | [7] | [8] | [18] | [9] | [10] | [12] | [13] | [14] | [15] | [16] | [17]

CC(C)(O)c1ccc(CNC(=O)c2cccnc2Oc2ccc3nonc3c2)cc1
inactive: [1] | [2] | [3] | [4] | [5] | [6] | [7] | [9] | [11] | [19] | [12] | [13] | [15] | [16]
active: [18] 33.4 µM | [10] 7.65 µM | [14] 50.9 µM

C[C@]12CC[C@@H]3c4ccc(O)cc4CC[C@H]3[C@@H]1CC[C@H]2O
active: [8] 24.8 µM | [10] 7.87 µM and 6.41 µM and 4.84 µM | [14] 27.6 µM
inactive: [1] | [2] | [3] | [4] | [6] | [7] | [8] | [18] | [9] | [10] | [11] | [12] | [13] | [14] | [15] | [16]

Source: PubChem BioAssay (EPA / NIEHS)
